# Unmarked numbers belong to inactive results. Results filed as inconclusive are left out. Where a call stands in place of a potency, no number is given. The source made the active and inactive calls. Calls come from the whole dose curve; as a rule, active = well fitted curve in the direction sought with a large enough effect in the repeat runs; inconclusive = weak or mixed curves; inactive = no such curve, though single readings can be large; an effect the other way counts as inactive or inconclusive.
# Experiments:
# [1] = qHTS RealTime-Glo MT Cell Viability Assay in HEK293 cells - 0 hour (AID 1224880); note: top concentration of the series differs between compounds; nearly all actives have a fitted effect of over 45% in size
# How it was run: (§1)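 600 HEK293 cells per well, dispensed already mixed with RealTime-Glo MT reagents. Compound dosing came 5 h later. The same wells were read for luminescence at 0, 8, 16, 24, 32 and 40 h of exposure at 37 C.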
# [2] = A CellTox Green Cytotoxicity Assay to monitor cytotoxicity in HepG2 cells - 0 hour (AID 1224882); note: nearly all actives have a fitted effect of over 35% in size
# How it was run: (§2)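 First, HepG2 cells (600/well) mixed with reagent were plated; second, after 5 h at 37 C they received compounds via pintool; third, fluorescence was measured at 0 h through 40 h at 8 h intervals.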
# [3] = A CellTox Green Cytotoxicity Assay to monitor cytotoxicity in HepG2 cells - 32 hour (AID 1224883); note: nearly all actives have a fitted effect of over 50% in size; note: potency is the fitted concentration of half-maximal effect
# How it was run: as §2
# [4] = A CellTox Green Cytotoxicity Assay to monitor cytotoxicity in HEK293 cells - 8 hour (AID 1224884); note: nearly all actives have a fitted effect of over 35% in size; note: potency is the fitted concentration of half-maximal effect
# How it was run: (§3)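 Dead-cell fluorescence measured kinetically: asymmetric cyanine dye, HEK293, 600 cells/well, 5 h settle, 23 nL cpd/DMSO, 37 C, reads 0–40 h every 8 h.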
# [5] = qHTS RealTime-Glo MT Cell Viability Assay in HepG2 cells - 16 hour (AID 1224885); note: nearly all actives have a fitted effect of over 50% in size; note: potency is the fitted concentration of half-maximal effect
# How it was run: (§4)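 HepG2 cells were seeded at 600 cells/well together with NanoLuc luciferase and a cell-permeant prosubstrate, preincubated 5 h at 37 C/5% CO2, then pin-dosed with compounds in DMSO. Nonlytic luminescence from viable cells was read at each time point.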
# [6] = qHTS RealTime-Glo MT Cell Viability Assay in HEK293 cells - 24 hour (AID 1224886); note: nearly all actives have a fitted effect of over 50% in size; note: potency is the fitted concentration of half-maximal effect; for activity change, negative = cytotoxicity: top concentration of the series differs between compounds
# How it was run: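 HEK293 cells were seeded at 600 cells/well together with NanoLuc luciferase and cell-permeant prosubstrate, preincubated 5 h at 37 C/5% CO2, then given compound in DMSO by pintool. Luminescence from viable-cell prosubstrate reduction was read repeatedly over 40 h.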
# [7] = qHTS RealTime-Glo MT Cell Viability Assay in HEK293 cells - 8 hour (AID 1224887); note: nearly all actives have a fitted effect of over 50% in size; note: potency is the fitted concentration of half-maximal effect; for activity change, negative = cytotoxicity: top concentration of the series differs between compounds
# How it was run: as §1
# [8] = A CellTox Green Cytotoxicity Assay to monitor cytotoxicity in HEK293 cells - 16 hour (AID 1224888); note: nearly all actives have a fitted effect of over 35% in size; note: potency is the fitted concentration of half-maximal effect
# How it was run: as §3
# [9] = qHTS RealTime-Glo MT Cell Viability Assay in HepG2 cells - 0 hour (AID 1224889); note: nearly all actives have a fitted effect of over 50% in size
# How it was run: as §4
# [10] = A CellTox Green Cytotoxicity Assay to monitor cytotoxicity in HEK293 cells - 32 hour (AID 1224881); note: nearly all actives have a fitted effect of over 40% in size; note: potency is the fitted concentration of half-maximal effect
# How it was run: as §3
SMILES,Potency [1],Potency [2],Potency [3],Potency [4],Potency [5],Potency [6],Potency [7],Potency [8],Potency [9],Potency [10],cytotoxicity [2],cytotoxicity increase [3],cytotoxicity increase [4],"activity change, negative = cytotoxic [5]","activity change, negative = cytotoxicity [9]"
C/C(C=O)=C\c1ccccc1,inactive,inactive,inactive,inactive,inactive,inactive,inactive,inactive,inactive,,,,,,
Nc1c(Cl)cc(Cl)cc1[N+](=O)[O-],inactive,inactive,,inactive,inactive,inactive,inactive,inactive,,inactive,,,,,
CC[C@H]1OC(=O)[C@H](C)[C@@H](O[C@H]2C[C@@](C)(OC)[C@@H](O)[C@H](C)O2)[C@H](C)[C@@H](O[C@@H]2O[C@H](C)C[C@H](N(C)C)[C@H]2O)[C@](C)(O)C[C@@H](C)C(=O)[C@H](C)[C@@H](O)[C@]1(C)O,inactive,inactive,inactive,inactive,inactive,inactive,inactive,inactive,,,,,,,
CC(=O)OCCC1CCCCC1,inactive,inactive,,,inactive,inactive,inactive,inactive,inactive,inactive,,,,,
CCCCCCCCCCCSCC(=O)O,inactive,inactive,inactive,inactive,inactive,inactive,inactive,inactive,inactive,,,,,,
CC(C)(O)c1coc(S(=O)(=O)NC(=O)Nc2c3c(cc4c2CCC4)CCC3)c1,inactive,inactive,,inactive,inactive,inactive,,inactive,inactive,inactive,,,,,
CCNc1nc(N)nc(Cl)n1,inactive,inactive,inactive,inactive,inactive,inactive,inactive,inactive,,,,,,,
CCCCC(CC)COS(=O)(=O)O (centres undefined),inactive,inactive,inactive,inactive,inactive,inactive,inactive,,inactive,,,,,,
CCC(CO)(CO)[N+](=O)[O-],inactive,inactive,,inactive,,inactive,inactive,inactive,inactive,inactive,,,,,
CCCCCCCCCCCC(=O)OCC(O)CO (centres undefined),inactive,inactive,inactive,inactive,inactive,inactive,inactive,inactive,inactive,,,,,,
COc1ccc(/C=C/C(=O)c2ccc(OC)cc2OC)cc1,inactive,inactive,,inactive,inactive,inactive,,inactive,inactive,inactive,,,,,
CC(=O)OC(C)C[N+](C)(C)C (centres undefined),inactive,inactive,inactive,inactive,inactive,inactive,inactive,inactive,inactive,,,,,,
COC(=O)c1sccc1S(N)(=O)=O,inactive,inactive,,inactive,inactive,inactive,,inactive,inactive,inactive,,,,,
COc1cc(C(C)=O)ccc1OCCCN1CCC(c2noc3cc(F)ccc23)CC1,inactive,inactive,,inactive,inactive,9.52 µM (active),9.52 µM (active),inactive,inactive,inactive,,,,,
CC1CCCC(=O)C1=O (centres undefined),inactive,inactive,,inactive,inactive,inactive,inactive,inactive,inactive,inactive,,,,,
CC(C)(C)C1(CCc2ccc(Cl)cc2)CO1 (centres undefined),inactive,inactive,,inactive,inactive,inactive,inactive,inactive,inactive,21.9 µM (active),,,,,
CNCc1ccc(NC(=O)c2c[nH]c3c2C(=O)CCC3)cc1,inactive,inactive,inactive,,,,,inactive,,inactive,,,,,
CCCCCCC(O)CCCCCCCCCCC(=O)OC (centres undefined),inactive,inactive,inactive,inactive,inactive,inactive,inactive,inactive,inactive,,,,,,
O=C(O)CO,inactive,inactive,,,inactive,inactive,,inactive,inactive,inactive,,,,,
CCCCCCC(O)CCOC(C)=O (centres undefined),inactive,inactive,inactive,inactive,inactive,inactive,inactive,inactive,,,,,,,
Cc1ccc(Nc2c(F)cccc2Cl)c(CC(=O)O)c1,inactive,inactive,inactive,inactive,inactive,inactive,inactive,inactive,inactive,,,,,,
CCC(Cl)CC(Cl)C(Cl)C(Cl)C(Cl)C(C)Cl (centres undefined),,,,,,,,,,,0.838% [at 15.8 µM],1.37% [at 15.8 µM],24.2% [at 15.8 µM],-2.19% [at 15.8 µM],1.09% [at 15.8 µM]
CC1C(C)(C)C2=C(C(=O)CCC2)C1(C)C (centres undefined),inactive,inactive,,,,inactive,inactive,inactive,inactive,,,,,,
Cc1ccc2nc(N)[nH]c(=O)c2c1Sc1ccncc1,inactive,inactive,inactive,inactive,,inactive,inactive,inactive,inactive,,,,,,
CN(C)CC/C=C1\c2ccccc2Sc2ccc(Cl)cc21,,inactive,21.3 µM (active),,23.9 µM (active),23.9 µM (active),,,,26.8 µM (active),,,,,
COc1ccc(N)c([N+](=O)[O-])c1,inactive,inactive,inactive,inactive,inactive,inactive,,inactive,inactive,,,,,,
O[C@@H](CNC[C@H](O)[C@H]1CCc2cc(F)ccc2O1)[C@@H]1CCc2cc(F)ccc2O1,,inactive,10.7 µM (active),23.9 µM (active),,19 µM (active),21.3 µM (active),26.8 µM (active),,26.8 µM (active),,,,,
Nc1nc2ccc(OC(F)(F)F)cc2s1,inactive,inactive,inactive,,inactive,,inactive,inactive,inactive,,,,,,
